Data reported in PubChem BioAssay (EPA / NIEHS).
Inconclusive results are not listed. The source made the active and inactive calls. How the source made its calls: active means hit-call score of the fitted dose curve at least 0.9, where 1 is the maximum; inconclusive means response in the unintended direction; inactive means score below 0.9.

These compounds were tested against Retinoic acid receptor RXR-alpha (Homo sapiens) (UniProt P19793) (assay: ATG_RXRa_TRANS: Attagene TRANS-FACTORIAL HepG2 Assay for human Retinoid X Receptor alpha (RXRa) (AID 2283012)).
Description: ATG_TRANS is a cell-based, multiplexed-readout assay that uses HepG2, a human liver cell line, with measurements taken at 24 hours after chemical dosing in a 24-well plate.ATG_RXRa_TRANS is one of 30 assay component(s) measured or calculated from the ATG_TRANS assay. It is designed to make measurements of mRNA induction, a form of inducible reporter, as detected with fluorescence intensity signals by Reverse transcription polymerase chain reaction (RT-PCR) and Capillary electrophoresis technology.Data from the assay component ATG_RXRa_TRANS was analyzed into 1 assay endpoint. This assay endpoint, ATG_RXRa_TRANS, was analyzed in the positive analysis fitting direction relative to DMSO as the negative control and baseline of activity. Using a type of inducible reporter, measures of mRNA for gain-of-signal activity can be used to understand the reporter gene at the transcription factor-level as they relate to the gene RXRA. Furthermore, this assay endpoint can be referred to as a primary readout, because this assay has produced multiple assay endpoints where this one serves a reporter gene function. To generalize the intended target to other relatable targets, this assay endpoint is annotated to the nuclear receptor intended target family, where the subfamily is non-steroidal.
Human liver HepG2 cells are transiently transfected with multiple reporter transcription units (MRTUs) in 6-well plates using FuGene 6 reagent (Roche; 3 ml FuGene/1 mg DNA). The MRTU constructs are regulated by a cis-regulating element (promoter). […] A major difference between the CIS and TRANS system is that in CIS activities of endogenous TFs are measured, whereas the TRANS assay evaluates changes in activities of exogenous, chimeric NR-Gal4 proteins. […] At the end of 24 hour incubation, total RNA was isolated using TriZol reagent (Invitrogen). The isolated RNA is then reverse-transcribed using oligo(dT) primer and Mo-MLV reverse transcriptase (Invitrogen) with DNAse I (Ambion) treatment for 30 min. The one-tenth of the produced cDNA was amplified by PCR using Taq DNA polymerase (Invitrogen) and two reporter sequence-specific primers. The PCR products were fluorescently labeled by primer extension with 6-arboxyfluorescein (6-FAM) 5'-labeled reporter sequence-specific primer (2 min at 95 C, 20 s at 68 C and 10 min at 72 C) and these products were digested with 5U of HpaI (New England Biolabs) for 2h at 37 C. The fragments were purified using Qiaquick PCR columns (Qiagen), analyzed on an ABI 3130xL genetic analyzer (Applied Biosystems) with peak positions identified by using a set of X-rhodamine (ROX)-labeled MapMarker1000 molecular weight standards (BioVentures). The raw capillary electrophoresis data was processed using Attagraph software (Attagene).

Retinoic acid receptor RXR-alpha (Homo sapiens), sequence (P19793 whole entry, looked up): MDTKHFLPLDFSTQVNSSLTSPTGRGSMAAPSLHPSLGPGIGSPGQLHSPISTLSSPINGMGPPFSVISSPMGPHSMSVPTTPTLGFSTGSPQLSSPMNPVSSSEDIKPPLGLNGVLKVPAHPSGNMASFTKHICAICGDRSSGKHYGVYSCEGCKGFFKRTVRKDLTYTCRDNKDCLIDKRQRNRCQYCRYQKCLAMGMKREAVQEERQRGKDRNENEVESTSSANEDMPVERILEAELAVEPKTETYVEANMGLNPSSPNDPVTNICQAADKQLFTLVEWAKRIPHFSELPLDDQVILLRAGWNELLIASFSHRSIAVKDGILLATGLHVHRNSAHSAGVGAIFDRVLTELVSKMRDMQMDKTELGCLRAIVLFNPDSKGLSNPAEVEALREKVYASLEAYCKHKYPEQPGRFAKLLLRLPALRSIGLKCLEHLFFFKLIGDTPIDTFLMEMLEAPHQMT

Structure (SMILES)	outcome
O=Nc1ccc(Nc2ccccc2)cc1	inactive
CCCCCCCCCOC(C)=O	inactive
CCCCCCCCCCCCOCCO	inactive
CCCC(=O)OCCC(C)CCC=C(C)C (stereo not given)	inactive
CCOC(=O)c1ccccc1OC	inactive
CCCCC(CC)COCCC#N (stereo not given)	inactive
C=C(C)C(=O)O	inactive
CCOC(=S)SSC(=S)OCC	inactive
CN(C)C(=N)N=C(N)N	inactive
CC(C)(C)NC(N)=O	inactive
Nc1ccc(F)c([N+](=O)[O-])c1	inactive
C[Si](O[Si](C)(C)C)O[Si](C)(C)C	inactive
Cc1cccc(C)c1C	inactive
CCN(CC)c1ccc2c(-c3ccccc3C(=O)O)c3ccc(=[N+](CC)CC)cc-3oc2c1	inactive
CCC(=O)OCCC(C)CCC=C(C)C (stereo not given)	inactive
COC(=O)OC	inactive
CC(=O)OCCC(C)CC(C)(C)C (stereo not given)	inactive
NCCNCCN	inactive
CCC(=O)OCc1ccccc1	inactive
C=CCOC(=O)CCC1CCCCC1	inactive

Structure (SMILES)	outcome
CN(CCOc1ccc(CC2SC(=O)NC2=O)cc1)c1ccccn1 (stereo not given)	inactive
CC1(C)[C@@H]2CC[C@@]1(C)[C@H](O)C2	inactive
Cc1c(N(C)C)c(=O)n(-c2ccccc2)n1C	inactive
O=C1CCCCCCCCCCCCCCO1	inactive
CC1COc2ccccc2N1C(=O)C(Cl)Cl (stereo not given)	inactive
CN(C)c1ccc(O)c2c1C[C@H]1C[C@H]3[C@H](N(C)C)C(=O)C(C(N)=O)=C(O)[C@@]3(O)C(=O)C1=C2O	inactive
O=C(O)Cc1cccc2ccccc12	inactive
Cc1ccc(S)cc1	inactive
COC(=O)C1=C(C)NC(C)=C(C(=O)OCCN(C)Cc2ccccc2)C1c1cccc([N+](=O)[O-])c1 (stereo not given)	inactive
CCc1c(C)cc(N)c(CC)c1N	inactive
CC(C)=CCC[C@](C)(O)[C@@H]1CC=C(C)CC1	inactive
CCCc1ccccc1O	inactive
CCCCN	inactive
S=C(S)NCCNC(=S)S	inactive
Cc1ccc(O)c(C(C)(C)C)c1	inactive
CC(C)Oc1ccccc1O	inactive
O=C(O)CN(CCN(CC(=O)O)CC(=O)O)CCN(CC(=O)O)CC(=O)O	inactive
CCC(O)CO (stereo not given)	inactive
CC(C)(C#N)c1cc(Cn2cncn2)cc(C(C)(C)C#N)c1	inactive
C=C(C)C(=O)Nc1ccc(Cl)c(Cl)c1	inactive
